Inconclusive results are not listed. A number with no mark means an inactive call. Active and inactive are the calls of the source. Calls come from the whole dose curve; as a rule, active = well fitted inhibition curve with a large enough effect; inconclusive = small, poorly fitted or top-dose-only effect; inactive = flat fitted curve, though single readings scatter.
How the values were obtained:
Experiment in all cases: Cytotoxic Profiling of Annotated Libraries Using Quantitative High-Throughput Screening (AID 1296008); note: nearly all actives have a fitted effect of over 60% in size
Conditions in all cases: Five cell lines viability, CellTiter-Glo ATP luminescence, 48-72 h; max response: hits give low values
CRL-7250 = normal cell line; tested on: CRL-7250
In short: (§1)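 Cytotoxicity was measured as CellTiter-Glo ATP luminescence, read after 10 min at room temperature. Compound treatment of the cells lasted 48 or 72 hr at 37 degrees Celsius in a qHTS format.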

HEK293 = tested on: HEK293
In short: as §1

HaCat = tested on: HaCat
In short: as §1

KB-3-1 = tested on: KB-3-1
In short: as §1

NIH3T3 = tested on: NIH3T3
In short: as §1
% is set by controls: 0 for no effect and ±100 for the full control effect; potency is the fitted concentration of half-maximal effect.

| Structure (SMILES) | outcome (CRL-7250) | max response (HEK293) [%] | max response (HaCat) [%] | max response (KB-3-1) [%] | outcome (NIH3T3) | max response (CRL-7250) [%] | outcome (HaCat) | outcome (KB-3-1) | max response (NIH3T3) [%] | Potency (HEK293) |
| --- | --- | --- | --- | --- | --- | --- | --- | --- | --- | --- |
| Cc1ncc(Cl)cc1NCc1ccc(C(=O)NC(CC2CCCC2)C(=O)NC2CC2)s1 (stereo not given) | inactive | -15.8 | -11.9 | -1.73 | inactive |  |  |  |  |  |
| C[C@@H]1O[C@@H](O[C@@H]2[C@@H](O)[C@H](O[C@@H]3[C@@H](O)[C@@H](O)[C@H](O[C@H]4[C@H](OC(=O)[C@]56CCC(C)(C)C[C@H]5C5=CCC7[C@@]8(C)C[C@H](O)[C@H](O[C@@H]9O[C@H](C(=O)O)[C@@H](O)[C@H](O)[C@H]9O)[C@@](C)(CO)C8[C@H](O)C[C@@]7(C)[C@]5(C)C[C@H]6O)O[C@@H](CO)[C@@H]4O)O[C@H]3C)OC[C@H]2O)[C@H](O)[C@H](O)[C@H]1O (stereo not given in full) |  | 1.63 |  |  | inactive | 0.0733 | inactive | inactive |  |  |
| CC(=O)OC1C(O)/C(C)=C\C2C(OC(=O)c3ccccc3)C(C)CC2(OC(C)=O)C(OC(C)=O)C(C)/C=C/C(C)(C)C1OC(C)=O (stereo not given) |  | -2.9 |  | 7.33 | inactive | -1.02 | inactive |  |  |  |
| CC1(C)OC(=O)C=C[C@@]2(C)C1CC(=O)[C@]1(C)C2CC[C@@]2(C)[C@H](c3ccoc3)OC(=O)[C@H]3O[C@]321 (stereo not given in full) |  | -1.27 |  |  |  | -0.596 | inactive | inactive | -2.44 |  |
| C=C[C@]1(C)C[C@@H](OC(=O)CSC2C[C@H]3CC[C@@H](C2)N3C)[C@]2(C)[C@H](C)CC[C@]3(CCC(=O)[C@H]32)[C@@H](C)[C@@H]1O (stereo not given in full) |  |  |  | -17.7 | inactive | -0.484 | inactive |  |  | 1460 nM (active) |

Source: PubChem BioAssay (NCATS)
